Potency data for 11 molecules are collected here from PubChem BioAssay (NCATS).

Molecules are shown by their SMILES. Inconclusive results are not listed. Calls of active or inactive are those of the source. Calls come from the whole dose curve; as a rule, active = well fitted curve in the direction sought with a large enough effect; inconclusive = small, poorly fitted or top-dose-only effect, or another doubt; inactive = no such curve, though single readings can be large; an effect the other way counts as inactive or inconclusive.

Test [1] can be described thus: Quantitative High-Throughput drug screen in 47 multiple myeloma cell lines against the NCATS MIPE library collection: Delta47_JCRB cell viability assay (AID 1918925; note: nearly all actives have a fitted effect of over 45% in size). The method, boiled down:
(§1)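 CellTiter-Glo luminescence (ATP) after 48 h compound exposure, 37C/5% CO2; 500 cells/well; MIPE 4.0 approved/investigational drugs pinned in; DMSO = 100%, media only = 0% viability.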

A short description of test [2]: Quantitative High-Throughput drug screen in 47 multiple myeloma cell lines against the NCATS MIPE library collection: AMO1_DSMZ cell viability assay (AID 1918927; note: nearly all actives have a fitted effect of over 30% in size). The method, boiled down:
as §1

A short description of test [3]: Quantitative High-Throughput drug screen in 47 multiple myeloma cell lines against the NCATS MIPE library collection: ARP1_JJKsccF8 cell viability assay (AID 1918928; note: nearly all actives have a fitted effect of over 40% in size). An outline of the steps: (§2)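 Myeloma cells at 500 per well in 1536-well format treated with MIPE 4.0 library by pin transfer for 48 h at 37C, 5% CO2. Viability from ATP luminescence (CellTiter-Glo), normalized to DMSO (100%) and media-only (0%) wells.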

Test [4] is described as follows: Quantitative High-Throughput drug screen in 47 multiple myeloma cell lines against the NCATS MIPE library collection: KMM1_JCRB cell viability assay (AID 1918960). Note: nearly all actives have a fitted effect of over 30% in size. An outline of the steps:
as §2

Test [5] is described as follows: Quantitative High-Throughput drug screen in 47 multiple myeloma cell lines against the NCATS MIPE library collection: Karpas417_ECACC cell viability assay (AID 1918961). Conditions: Karpas417 myeloma viability, CellTiter-Glo ATP luminescence, 48 h; viability (% of DMSO): at 45.8 µM (top of the series). The method, boiled down: (§3)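 Approved and investigational drugs from MIPE 4.0 were added by pin tool to 500 cells per well. After 48 hours at 37C, ATP-based CellTiter-Glo luminescence indicated remaining viability.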
In general terms: Cellular ATP, detected with luciferase, serves as a proxy for viable cell number.

Test [6] in a line: Quantitative High-Throughput drug screen in 47 multiple myeloma cell lines against the NCATS MIPE library collection: KHM11_PLB cell viability assay (AID 1918962). Note: nearly all actives have a fitted effect of over 35% in size. An outline of the steps:
(§4)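 Viability readout: CellTiter-Glo luminescence following 5 min room-temperature incubation with reagent. Prior exposure: 48 h, 37C, humidified 5% CO2, 500 cells per well.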

Test [7] can be described thus: Quantitative High-Throughput drug screen in 47 multiple myeloma cell lines against the NCATS MIPE library collection: INA6_PLB cell viability assay (AID 1918965; note: nearly all actives have a fitted effect of over 55% in size). An outline of the steps: as §3
The nature of test [8]: Quantitative High-Throughput drug screen in 47 multiple myeloma cell lines against the NCATS MIPE library collection: JJN3_DSMZ cell viability assay (AID 1918966; note: nearly all actives have a fitted effect of over 50% in size). The method, boiled down: as §1
Test [9] is described as follows: Quantitative High-Throughput drug screen in 47 multiple myeloma cell lines against the NCATS MIPE library collection: Karpas25_ECACC cell viability assay (AID 1918968; note: nearly all actives have a fitted effect of over 35% in size). The method, boiled down:
as §1

Test [10] in a line: Quantitative High-Throughput drug screen in 47 multiple myeloma cell lines against the NCATS MIPE library collection: KMS12BM_JCRB cell viability assay (AID 1918971). Note: nearly all actives have a fitted effect of over 35% in size. The method, boiled down:
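qHTS of the MIPE 4.0 collection: 500 myeloma cells/well, 48 h drug exposure at 37C in 5% CO2, then CellTiter-Glo for 5 min at room temperature before luminescence reading.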

The nature of test [11]: Quantitative High-Throughput drug screen in 47 multiple myeloma cell lines against the NCATS MIPE library collection: KMS21BM_JCRB cell viability assay (AID 1918974). Conditions: ATP luminescence, 48 h; viability: at 45.8 µM (top of the series) unless noted. An outline of the steps:
as §1

The nature of test [12]: Quantitative High-Throughput drug screen in 47 multiple myeloma cell lines against the NCATS MIPE library collection: ARD_JJKsccE7 cell viability assay (AID 1918929). An outline of the steps:
as §1

The nature of test [13]: Quantitative High-Throughput drug screen in 47 multiple myeloma cell lines against the NCATS MIPE library collection: Karpas620_DSMZ cell viability assay (AID 1918959). Note: nearly all actives have a fitted effect of over 30% in size. The method, boiled down: as §4
Test [14] can be described thus: Quantitative High-Throughput drug screen in 47 multiple myeloma cell lines against the NCATS MIPE library collection: JIM3_ECACC cell viability assay (AID 1918963; note: nearly all actives have a fitted effect of over 35% in size). The method, boiled down: as §4
Test [15] can be described thus: Quantitative High-Throughput drug screen in 47 multiple myeloma cell lines against the NCATS MIPE library collection: JIM1_ECACC cell viability assay (AID 1918964). An outline of the steps:
as §1

Test [16] is described as follows: Quantitative High-Throughput drug screen in 47 multiple myeloma cell lines against the NCATS MIPE library collection: H1112_PLB cell viability assay (AID 1918967; note: nearly all actives have a fitted effect of over 30% in size). An outline of the steps: as §1
Test [17] can be described thus: Quantitative High-Throughput drug screen in 47 multiple myeloma cell lines against the NCATS MIPE library collection: KMS27_JCRB cell viability assay (AID 1918970). Note: nearly all actives have a fitted effect of over 30% in size. An outline of the steps: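 ATP-based viability (CellTiter-Glo luminescence) is measured in cells treated 48 h with approved and investigational drugs at 37 °C. Controls are DMSO-only wells for full viability and media-only wells for none.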

A short description of test [18]: Quantitative High-Throughput drug screen in 47 multiple myeloma cell lines against the NCATS MIPE library collection: KMS12PE_JCRB cell viability assay (AID 1918972). Note: nearly all actives have a fitted effect of over 30% in size. The method, boiled down:
as §3

A short description of test [19]: Quantitative High-Throughput drug screen in 47 multiple myeloma cell lines against the NCATS MIPE library collection: KMS20_JCRB cell viability assay (AID 1918973). Note: nearly all actives have a fitted effect of over 45% in size. The method, boiled down:
as §1

Test [20] is described as follows: Quantitative High-Throughput drug screen in 47 multiple myeloma cell lines against the NCATS MIPE library collection: EJM_DSMZ cell viability assay (AID 1918926; note: nearly all actives have a fitted effect of over 30% in size). An outline of the steps: as §1
Potency is the fitted concentration of half-maximal effect.

Regarding `CC(C)=CCCC(C)=CCCC(C)=CCSc1ccccc1C(=O)O`, the Potency in [1] was 2350 nM (active); in [2] it was 4180 nM (active); in test [3], 1180 nM (active); in [4], 187 nM (active); in test [5], 235 nM (active); in [6], 1180 nM (active). Moreover, the Potency in test [7] is 18700 nM (active); in test [8] it was 1180 nM (active); in [9] it was 2350 nM (active); in [10], 1660 nM (active); in [11], 5900 nM (active).

For `Nc1cc(C(F)(F)F)c(-c2cc(N3CCOCC3)nc(N3CCOCC3)n2)cn1`, the Potency in test [1] was 296 nM (active); in test [2], 105 nM (active); in [3] it was 209 nM (active); in test [12], 187 nM (active); in test [13], 235 nM (active); in test [4], 372 nM (active). Besides, the Potency was 1050 nM (active) in test [6]; 743 nM (active) in test [14]; 46.9 nM (active) in test [15]; 1320 nM (active) in test [7]; 3720 nM (active) in test [8]; 743 nM (active) in test [16]. For the same molecule, the Potency in test [9] is 743 nM (active); in test [17], 209 nM (active); in test [10] it was 1050 nM (active); in test [18], 418 nM (active); in test [11], 418 nM (active).

Take `COc1c(OCCCN2CCOCC2)ccc2c3n(c(=NC(=O)c4cnc(N)nc4)nc12)CCN3`: the Potency in [1] is 182 nM (active); in test [2], 512 nM (active); in [3] it was 28.8 nM (active); in test [12], 14.4 nM (active); in test [13], 102 nM (active); in test [4], 12.9 nM (active). In addition, the Potency in [5] is 8.1 nM (active); in test [6], 575 nM (active); in test [15], 7.2 nM (active); in test [7], 6450 nM (active); in [8], 3230 nM (active); in [9], 57.5 nM (active). Also, the Potency was 45.7 nM (active) in test [17], 5750 nM (active) in test [10], 72.4 nM (active) in [18] and 51.2 nM (active) in [19].

As for `C[C@@H]1CN(CC(=O)Nc2ccc3c(c2)Cc2cccc(-c4cc(=O)cc(N5CCOCC5)o4)c2S3)C[C@H](C)O1`, the Potency in test [1] was 2640 nM (active); in test [2] it was 5260 nM (active); in test [3], 9350 nM (active); in [12], 18700 nM (active); in test [4] it was 10500 nM (active); in test [7] it was 11800 nM (active). Further, the values for the Potency in test [9], in [10] and in test [18] were 4180 nM (active), 20900 nM (active) and 13200 nM (active), respectively.

For `Nc1ccn([C@@H]2O[C@H](CO)[C@H](O)C2(F)F)c(=O)n1`, the Potency was 41.8 nM (active) in [1]; 59 nM (active) in test [2]; 105 nM (active) in test [3]; 296 nM (active) in test [12]; 469 nM (active) in test [13]; 83.3 nM (active) in test [4]. The Potency in test [6] was 5900 nM (active); in test [14], 526 nM (active); in test [15] it was 105 nM (active); in test [7], 52.6 nM (active); in [16], 18.7 nM (active); in test [9], 3720 nM (active). In addition, the Potency is 52.6 nM (active) in test [17], 26.4 nM (active) in [10], 74.3 nM (active) in [18] and 418 nM (active) in test [19].

As for `COc1ccc(CC2SC(=O)NC2=O)cc1C(=O)NCc1ccc(C(F)(F)F)cc1` (stereo unspecified), the Potency entry in test [1], in test [20], in test [3], in test [6], in test [14] and in test [8] was “inactive” each time. The Potency entry in [16], in test [17] and in [10] was “inactive” in each case. Further, the Potency in test [9] is 5900 nM (active).

With `COc1ccc2c(OCc3nnc4ccc(-c5ccccc5)nn34)ccnc2c1`, the Potency entry in test [1], in test [2], in test [3], in [13], in test [4] and in [14] was “inactive” each time. Besides, the Potency result in test [9] and in [10] was “inactive” in each case.

Regarding `CCN1CCN(CC(=O)Nc2ccc(-c3cccc4c(=O)cc(N5CCOCC5)oc34)c3sc4ccccc4c23)CC1`, the Potency in test [1] is 418 nM (active); in test [20], 13200 nM (active); in [3] it was 264 nM (active); in test [4], 132 nM (active); in test [6], 52.6 nM (active); in test [14], 1180 nM (active). Moreover, the Potency in test [8] was 3720 nM (active); in test [16], 6620 nM (active); in test [9], 264 nM (active); in [10], 1050 nM (active); in test [18], 2350 nM (active).

On to `CCOc1cc2ncc(C#N)c(Nc3ccc(F)c(Cl)c3)c2cc1NC(=O)C=CCN(C)C`, for which the Potency is 6620 nM (active) in test [1]; 5900 nM (active) in test [20]; 1660 nM (active) in [3]; 20900 nM (active) in test [6]; 18700 nM (active) in test [14]; 526 nM (active) in [7]. In addition, the Potency in test [8] is 9350 nM (active); in test [16], 5260 nM (active); in test [9], 662 nM (active); in [10], 5260 nM (active); in test [19], 4690 nM (active).

For `CC(=O)Nc1nc(C)c(-c2ccc(Cl)c(S(=O)(=O)NCCO)c2)s1`, the Potency was 662 nM (active) in [1]; 1320 nM (active) in test [2]; 418 nM (active) in test [12]; 6620 nM (active) in test [13]; 3720 nM (active) in [4]; 132 nM (active) in test [5]. Further, the Potency in test [6] is 935 nM (active); in test [14], 4690 nM (active); in test [15] it was 1180 nM (active); in test [7] it was 1050 nM (active); in test [8] it was 18700 nM (active); in test [16], 1480 nM (active). The Potency in [10] is 18700 nM (active); in test [18], 5260 nM (active); in test [19], 1180 nM (active); in [11], 1660 nM (active).

With `Cc1coc2c1C(=O)C(=O)c1c-2ccc2c1CCCC2(C)C`, the Potency is 8330 nM (active) in test [1]; 20.9 nM (active) in test [2]; 16600 nM (active) in test [3]; 7430 nM (active) in test [6]; 6620 nM (active) in test [14]; 16600 nM (active) in test [7]. Further, the results for the Potency in test [8], in test [9] and in test [10] were 11800 nM (active), 8330 nM (active) and 5260 nM (active), respectively. Moreover, the Potency entry in [13] and in [15] was “inactive” throughout.
